# Results: PubChem BioAssay AID1789 (The Scripps Research Institute Molecular Screening Center, 2009)
# About 2,700 (0.93%) of roughly 290,000 compounds were called active.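 How the source made its calls: active means inhibition above the screen-wide mean plus 3 SD, computed separately per campaign (cut at about 16% in these data); inactive means the rest.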 Many of the other results were omitted from the sample, so actives are more common in it than they were.
# Test system: Heat shock protein HSP 90 (rabbit reticulocyte lysate; luciferase refolding)
# Assay: HSP90 inhibitors, primary screen, cell lysate, luminescence (AID 1789);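 further: 0% = DMSO wells and 100% = 60 µM geldanamycin wells; inhibitors lower the luminescence because luciferase stays unfolded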
# Conditions: 3 h, at 5.6 µM, stronger effect = higher value
row,SMILES,inhibition
1,COc1ccc(-c2onc3ccc(C(C)=O)cc23)cc1,3.03% (inactive)
2,Cc1ccc(/C=N/NC(=S)NC2CCCCC2)o1,-0.34% (inactive)
3,COc1ccccc1Cc1nc(-c2ccc(C)cc2)no1,3.61% (inactive)
4,CCOc1ccccc1C(=O)NCCCn1ccnc1,2.74% (inactive)
5,CCN(CCCNC(=O)c1ccc2c(c1)NC(=O)CN2C)c1cccc(C)c1,19.6% (active)
6,O=C1CCC(Cc2ccccc2)N1 (configuration not stated),0.74% (inactive)
7,Cc1cccc(-c2c(NC(=O)c3ccco3)oc3ccc(Cl)cc3c2=O)c1,3.25% (inactive)
8,CCOc1c(Br)cc(/C=C2\C(=O)N(CCC#N)N=C2C)cc1OC,32.1% (active)
9,O=[N+]([O-])/C=C/c1ccc2c(ccn2Cc2ccccc2)c1,21.8% (active)
10,CC(=O)c1ccc(N2CCN(C(=O)CCc3ccccc3)CC2)cc1,-1.79% (inactive)
11,COc1cc(CNC2CCCCC2)c(Br)cc1OC1CCCC1,35.2% (active)
12,O=C(CCc1nc2ccccc2c(=O)[nH]1)OCC(=O)c1cccc(Cl)c1,-0.45% (inactive)
13,COc1ccc(Cl)cc1NC(=O)c1cccc(N2C(=O)C3CC=CCC3C2=O)c1 (configuration not stated),-3.52% (inactive)
14,CCOc1cccc(/C=C/c2ccc3ccccc3n2)c1OC(C)=O,11.8% (inactive)
15,Cc1ccc(C(=O)OC(C)CN2CCOCC2)cc1 (configuration not stated),-4.23% (inactive)
16,O=c1ccc(-c2ccc(S(=O)(=O)Nc3ccccc3)o2)n[nH]1,-6.52% (inactive)
17,COc1cc(CNC2CCCC2)c(Br)cc1OCc1ccccc1,-1.4% (inactive)
18,CC(C)C[C@H](NC(=O)N1CC(=O)Nc2ccccc21)C(=O)N[C@H](Cc1ccccc1)C(=O)O,-4.11% (inactive)
19,O=C(COc1cc2oc(=O)c3c(c2cc1Cl)CCC3)NCCCN1CCOCC1,-0.69% (inactive)
20,COC(=O)C1=C(O)/C(=C/c2ccc(OCC(=O)Nc3ccccc3)cc2)N=C1C,3.09% (inactive)
21,O=C(c1ccccc1)N1CCN(C(=O)N2CCCCC2)CC1,-0.28% (inactive)
22,CCOC(=O)c1nc(C)n(-c2ccc(Cl)cc2Cl)n1,17.8% (active)
23,O=C(NC1=NCCS1)[C@H](Cc1ccccc1)N1C(=O)c2ccccc2C1=O,3.87% (inactive)
24,CCOc1ccc(-n2c(SCC(N)=O)nnc2-c2ccco2)cc1,7.02% (inactive)
25,O=C(O)c1cccc(N=NN2CCCCCC2)c1,37.5% (active)
26,C#CCOc1ccc(/C=C2/C(=O)ON=C2C)cc1OCC,1.13% (inactive)
27,COc1ccc(NC(=O)/C(C#N)=C\c2cc(OC)c(OCc3ccc(C(=O)O)cc3)cc2Br)cc1,-2.4% (inactive)
